Screening data deposited in PubChem by several laboratories.
A selection: hits, their analogues and other compounds. The true share with any hit is near 2.5%.
UBC13 polyUb = UBC13 polyubiquitin chain formation inhibitors, primary screen, biochemical, TR-FRET, uHTS. Ubiquitin-conjugating enzyme E2 N (Homo sapiens), P61088. inhibition, % at 20 µM. AID 485273, 2010. actives 0.47% (n = 330,000); in the data active = inhibition above about 45%, passing the limit was not always enough
Target sequence (P61088 whole entry, looked up): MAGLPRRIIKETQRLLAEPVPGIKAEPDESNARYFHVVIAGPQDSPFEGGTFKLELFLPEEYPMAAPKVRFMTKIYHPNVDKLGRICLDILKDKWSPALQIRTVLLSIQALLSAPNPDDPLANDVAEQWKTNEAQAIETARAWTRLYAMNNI
MEKK2wt PB1 HTS = modulators of MEK5 binding to wildtype MEKK2, primary screen, biochemical, multiplex bead flow cytometry, Alexa488-MEK5; actives 1.1% (n = 290,000); Alexa488-MEK5 binding to MEKK2 WT; actives lie on both sides; binding response (% of control), % at 10 µM; Mitogen-activated protein kinase kinase kinase 2 (Homo sapiens), Q9Y2U5; in the data active = binding response below about 67% or above about 130%
MEKK2 mut-MEK5 = MEK5 binding signal on mutant MEKK2 PB1, primary screen, biochemical, multiplex bead flow cytometry, Alexa488-MEK5 | Alexa488-MEK5 binding to MEKK2 mutant | percent response, % at 10 µM | actives 0.35% (n = 290,000); in the data active = percent response above about 24%, passing the limit was not always enough
Rce1 inhib = yeast Rce1p protease inhibitors, primary screen, biochemical, fluorescence, cell-free homogeneous. actives 0.27% (n = 290,000). CAAX prenyl protease 2 (Saccharomyces cerevisiae (strain ATCC 204508 / S288c)), Q03530. calls only. yeast membranes, quenched prenylated peptide cleavage fluorescence. AID 2563, 2010;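 active = fall in fluorescence gain of 50% or more versus controls, with final raw signal at or below 3038400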
Target sequence (Q03530 whole entry, looked up): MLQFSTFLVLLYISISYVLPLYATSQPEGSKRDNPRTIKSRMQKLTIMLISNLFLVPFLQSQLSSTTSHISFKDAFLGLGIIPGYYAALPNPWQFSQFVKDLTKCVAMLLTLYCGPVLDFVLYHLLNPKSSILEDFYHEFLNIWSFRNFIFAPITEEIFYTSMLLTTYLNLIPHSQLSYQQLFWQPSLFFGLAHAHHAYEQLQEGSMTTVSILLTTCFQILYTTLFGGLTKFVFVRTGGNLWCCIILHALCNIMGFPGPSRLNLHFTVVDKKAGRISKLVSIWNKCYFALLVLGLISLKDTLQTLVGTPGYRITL
MEKK3 PB1 HTS = modulators of MEKK3-MEK5 PB1 binding, primary screen, biochemical, wildtype MEKK3, multiplex bead flow cytometry, Alexa488-MEK5; Mitogen-activated protein kinase kinase kinase 3 (Homo sapiens), Q99759; bead-based flow cytometry, Alexa488-MEK5 binding to MEKK3; actives lie on both sides; 0 = blocked by unlabeled MEK5, 100 = vehicle; binding response (% of control), % at 10 µM; actives 1.4% (n = 290,000); AID 1529, 2009;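 active = binding response more than 3 SD above or below the average of its plate-row segment, actives on both sides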;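 also: Alexa488 bead fluorescence after subtracting the streptavidin-only scavenger bead signal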
MEKK2wt confirm = modulators of MEK5 binding to wildtype MEKK2, confirmation, biochemical, single concentration, multiplex bead flow cytometry; Alexa488-MEK5 binding to MEKK2 WT; actives lie on both sides; binding response (% of control), % at 10 µM; actives 2.4% (n = 5,900); shares compounds with MEKK3 PB1 HTS; in the data active = binding response below about 16% or above about 210%; inactive = in between
MEKK2mut confirm = mutant MEKK2 PB1-MEK5 binding signal retest – biochemical, single concentration, multiplex bead flow cytometry, confirmation. percent response, % at 10 µM. Alexa488-MEK5 binding to MEKK2 mutant. shares compounds with MEKK3 PB1 HTS. actives 2% (n = 5,900); in the data active = percent response mostly above about 71%, no sharp cut-off; inactive = mostly below about 38%;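 also: higher means compound restores mutant binding toward wildtype level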
MEKK3-MEK5 inh = MEKK3 wild-type PB1 binding to MEK5, inhibitors, confirmation, biochemical, bead multiplex flow cytometry, single concentration, wildtype. shares compounds with MEKK3 PB1 HTS. Alexa488-MEK5 binding to MEKK3; stronger effect = lower value. binding response (% of control), % at 10 µM. actives 1.8% (n = 5,900). AID 1894, 2009;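 active = binding response below 72% of control, or above a set upper limit, though filed actives all read lower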
A number is an active result; [ ] = dose if it differs, or a comment.

What do the screens show for `COc1ccc(/C=C(\NC(=O)c2ccccc2Cl)C(=O)NCCCC(=O)O)cc1`?
UBC13 polyUb: inactive; MEKK2wt PB1 HTS: inactive; MEKK2 mut-MEK5: inactive; Rce1 inhib: inactive; MEKK3 PB1 HTS: inactive

How did CC(=O)N1c2ccc([N+](=O)[O-])cc2NC(=O)CC1C (stereo unspecified) do in these assays?
UBC13 polyUb: inactive; MEKK2wt PB1 HTS: inactive; MEKK2 mut-MEK5: inactive; Rce1 inhib: active; MEKK3 PB1 HTS: inactive

What do the screens show for `CCc1nnc(NS(=O)(=O)c2ccc(N=Cc3c(C)[nH]n(-c4ccc(C)c(C)c4)c3=O)cc2)s1`?
UBC13 polyUb: inactive; MEKK2wt PB1 HTS: inactive; MEKK2 mut-MEK5: inactive; Rce1 inhib: inactive; MEKK3 PB1 HTS: 160; MEKK2wt confirm: inactive; MEKK2mut confirm: inactive; MEKK3-MEK5 inh: inactive

What do the screens show for `COc1ccc(N2CC(C(=O)Nc3nnc(SCc4ccccn4)s3)CC2=O)cc1` (stereo unspecified)?
UBC13 polyUb: inactive; MEKK2wt PB1 HTS: inactive; MEKK2 mut-MEK5: inactive; Rce1 inhib: inactive; MEKK3 PB1 HTS: 133; MEKK2wt confirm: 1.0[inhibitor]; MEKK2mut confirm: inactive; MEKK3-MEK5 inh: 2.0

What do the screens show for `NS(=O)(=O)c1ccc(CCNC(=O)C2CCN(S(=O)(=O)c3ccc(Br)s3)CC2)cc1`?
UBC13 polyUb: inactive; MEKK2wt PB1 HTS: 3.0[inhibitor]; MEKK2 mut-MEK5: inactive; Rce1 inhib: inactive; MEKK3 PB1 HTS: 2.0[inhibitor]; MEKK2wt confirm: inactive; MEKK2mut confirm: inactive; MEKK3-MEK5 inh: inactive

How did COc1ccc2[nH]c(C(=O)NCCCn3ccnc3)cc2c1 do in these assays?
UBC13 polyUb: inactive; MEKK2wt PB1 HTS: inactive; MEKK2 mut-MEK5: inactive; Rce1 inhib: active; MEKK3 PB1 HTS: inactive

How did O=C(O)c1cc(-c2ccc(N3CCOCC3)cc2)nn1-c1ccccc1Cl do in these assays?
UBC13 polyUb: inactive; MEKK2wt PB1 HTS: inactive; MEKK2 mut-MEK5: inactive; Rce1 inhib: inactive; MEKK3 PB1 HTS: inactive

What do the screens show for `O=C(CSc1nc2c(sc3ccccc32)c(=O)n1Cc1ccco1)NCC1CCCO1` (stereo unspecified)?
UBC13 polyUb: inactive; MEKK2wt PB1 HTS: 3.0[inhibitor]; MEKK2 mut-MEK5: inactive; Rce1 inhib: inactive; MEKK3 PB1 HTS: 2.0[inhibitor]; MEKK2wt confirm: inactive; MEKK2mut confirm: inactive; MEKK3-MEK5 inh: inactive

How did COc1ccc(C(=O)NCCC2=CCCCC2)cc1 do in these assays?
UBC13 polyUb: inactive; MEKK2wt PB1 HTS: inactive; MEKK2 mut-MEK5: inactive; Rce1 inhib: inactive; MEKK3 PB1 HTS: 131; MEKK2wt confirm: inactive; MEKK2mut confirm: inactive; MEKK3-MEK5 inh: inactive

What do the screens show for `CCCCc1ccc(NC(=O)CC(C)C)cc1`?
UBC13 polyUb: inactive; MEKK2wt PB1 HTS: inactive; MEKK2 mut-MEK5: inactive; Rce1 inhib: inactive; MEKK3 PB1 HTS: inactive

How did CCOc1ccc(NC(=O)CN(C)C(=O)c2ccc3[nH]c4c(c3c2)CC(C)CC4)cc1OCC (stereo unspecified) do in these assays?
UBC13 polyUb: inactive; Rce1 inhib: inactive

Results for CCc1nnc(NC(=O)CSc2nnc(-c3ccncc3)n2C)s1 ?
UBC13 polyUb: inactive; MEKK2wt PB1 HTS: 1.0[inhibitor]; MEKK2 mut-MEK5: inactive; Rce1 inhib: inactive; MEKK3 PB1 HTS: 2.0[inhibitor]; MEKK2wt confirm: inactive; MEKK2mut confirm: inactive; MEKK3-MEK5 inh: inactive
